# Screening results (PubChem)
# Most compounds without a hit are left out; they make up all but 21% or so of the library.
# Giardia FBPA inh: Giardia lamblia aldolase inhibition; purified Giardia FBPA; Potency, µM (titrated, usually from 59.6 µM), usual class: inhibitors; 290,000 tested, 0.71% active; note: nearly all actives have a fitted effect of over 55% in size
# Target sequence (A8B2U2 whole entry, looked up): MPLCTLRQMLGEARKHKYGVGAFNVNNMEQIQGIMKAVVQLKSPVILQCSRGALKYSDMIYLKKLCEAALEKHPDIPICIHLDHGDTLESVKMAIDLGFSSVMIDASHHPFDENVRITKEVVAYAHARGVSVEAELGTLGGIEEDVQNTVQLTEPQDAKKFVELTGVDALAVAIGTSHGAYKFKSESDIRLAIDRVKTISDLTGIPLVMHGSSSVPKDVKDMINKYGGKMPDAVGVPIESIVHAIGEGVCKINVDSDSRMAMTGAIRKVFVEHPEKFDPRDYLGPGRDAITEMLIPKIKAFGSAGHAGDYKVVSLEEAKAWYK
#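 40 nM FBPA preincubated 10 min at RT with compound (up to 57.5 uM final), then substrate plus GAPDH/TPI/NAD/arsenate coupling and diaphorase/resazurin added. Fluorescence read after 20 min at RT, 525/598 nm.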
# Pf growth 48h: P. falciparum growth inhibition at 48 hours (one generation); Potency, µM (titrated, usually from 28.7 µM), usual class: inhibitors; P. falciparum luciferase growth in erythrocytes, 48 h; 310,000 tested, 5.9% active; AID 504832
#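 Growth was read as firefly luciferase luminescence after a 48 h, 37 C, 5% CO2 exposure of compounds to reporter-bearing P. falciparum cultures (0.1% parasitemia, 2% hematocrit final) in Albumax-supplemented RPMI 1640.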
# Shiga inhibitor: Shiga toxin inhibition | Vero cells, Shiga toxin protein synthesis inhibition reporter | inhibition, % at 38.7 µM | 290,000 tested, 9.2% active; in the data active = inhibition mostly above about 28%, no sharp cut-off; inactive = mostly below about 43%
# Pf growth 96h: P. falciparum growth inhibition at 96 hours | P. falciparum luciferase reporter growth, 96 h | AID 504834 | Potency, µM (top dose mostly 28.7 µM), hits mostly inhibitors | 320,000 tested, 6.9% active
#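 Cell-based qHTS: luciferase-tagged P. falciparum in erythrocytes (2% hematocrit, 0.05% parasitemia final) incubated with compounds for 96 hours, 37 C, 5% CO2; luciferase detection reagent then added and luminescence measured.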
# Cycloheximide cs: affects cycloheximide protein synthesis inhibition readout, counter-screen. max response, %. 300,000 tested, 12% active. cell reporter, cycloheximide protein synthesis inhibition counterscreen; in the data active = max response mostly above about 13%, no sharp cut-off; inactive = mostly below about 14%; note: read at 38.3 µM for the half of the compounds with a filed dose
# NS1 function inh: influenza NS1 inhibition | 270,000 tested, 0.4% active | Potency, µM (titrated, usually from 46.1 µM); calls by dose curve; note: actives are rising curves; nearly all actives have a fitted effect of over 50% in size
#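 Compounds were scored for reversing the slow growth caused by influenza A NS1 in S. cerevisiae, measured by optical density at 600 nm. Assay medium contained 2% galactose at pH 6.0; NS1-free yeast of the same strain were the positive control.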
# Hits are given with their value; i = inactive; ? = inconclusive; nt = no result given; [ ] = dose if it differs, or a comment. Unless noted, calls come from the whole dose curve; as a rule, active = well fitted curve in the direction sought with a large enough effect; inconclusive = small, poorly fitted or top-dose-only effect, or another doubt; inactive = no such curve, though single readings can be large; an effect the other way counts as inactive or inconclusive.
SMILES,Giardia FBPA inh,Pf growth 48h,Shiga inhibitor,Pf growth 96h,Cycloheximide cs,NS1 function inh
CC(C)c1ccc(NC(=S)NC2CCCCCC2)cc1,i,i,69,i,32,i
CC(C)(C)c1ccc(C(=O)Nc2ccc(S(N)(=O)=O)cc2)cc1,i,?,i,?,i,i
COc1ccc2nc(SCC(=O)NCC3CCCO3)c(C#N)cc2c1 (stereo unspecified),i,i,i,2.08µM,i,i
COCCOC(=O)c1[nH]c2c(c1C)C(=O)CC(c1ccc(N(C)C)cc1)C2 (stereo unspecified),i,12µM,i,?,14,i
Cc1ccc(S(=O)(=O)N2CCCCC2CCNC(=O)C(=O)Nc2ccccc2F)cc1 (stereo unspecified),nt,?,nt,i,nt,nt
COc1ccc(CCN(C)C2CCCN(C(=O)Cn3cccn3)C2)cc1OC (stereo unspecified),nt,i,i,i,i,i
COc1cc(/C=N/NC(=O)CSc2cc(C)c(Br)cc2C)ccc1O,i,i,i,nt,i,i
O=C(CCNC(=O)c1ccc(Cl)cc1)NCCC1=CCCCC1,nt,i,nt,i,nt,nt
CC(=O)N1CCN(c2ccc(NC(=O)c3ccc(Cl)cc3)cc2)CC1,i,i,i,?,i,i
COC(=O)c1ccc(NC(=O)Nc2ccc3c(c2)OCO3)cc1,i,i,87.0,?,49.9,i
CCOc1ccc2ccccc2c1C1NC(=S)N(C)C(C)=C1C(=O)OC (stereo unspecified),i,?,i,3.3µM,i,i
COCCSc1nnc(NC(=O)CSc2ccccc2)s1,i,i,i,i,i,i
COc1ccc(CC(=O)Nc2ccc(/C(C)=N/NC(=O)c3ccc(OC)cc3OC)cc2)cc1,i,i,50,i,28,i
Cc1ccccc1N1CCN(CCC(=O)Nc2ccc(F)cc2)CC1,i,i,nt,i,i,i
Cn1ccnc1SCc1nc2c(cnn2-c2ccccc2)c(=O)[nH]1,i,i,i,i,i,i
COc1cc(-c2nc(Cc3c(F)cccc3Cl)no2)cc(OC)c1OC,i,11.7µM,i,?,i,?
C=CCNC(=O)c1ccc(N(Cc2ccc(Cl)cc2)S(C)(=O)=O)cc1,i,i,nt,i,i,i
CCC(C)S(=O)(=O)c1snnc1C (stereo unspecified),i,nt,i,i,i,i
COc1ccc(NC(=O)CCCN2C(=O)/C(=C\c3ccco3)SC2=S)cc1,i,i,i,5.22µM,i,i
Cc1cccc(NC(=O)Cn2c(C)c(C#N)c3ccccc32)c1C,i,2.1µM,i,nt,i,i
CCC(C)c1ccc(NC(=O)c2[nH]c(C)c(C(C)=O)c2C)cc1 (stereo unspecified),i,4.65µM,71.3,3.29µM,23.0,i
COc1cc(/C=C/C(=O)c2c(O)cc(C)oc2=O)ccc1O,i,nt,nt,nt,nt,nt
COc1ccc(CNC(=O)c2cc(=O)c3cc(C)c(C)cc3o2)cc1,i,i,i,?,i,i
COc1ccc(N2C(=O)CC(N3CCN(c4nc5ccccc5s4)CC3)C2=O)cc1 (stereo unspecified),i,i,i,4.7µM,i,i
CC(=O)Oc1cc(C)c(OC(C)=O)c2ccccc12,nt,6.7µM,nt,4.8µM,nt,nt
SMILES,Giardia FBPA inh,Pf growth 48h,Shiga inhibitor,Pf growth 96h,Cycloheximide cs,NS1 function inh
Cc1cc2c3c([nH]c2cc1S(=O)(=O)N1CCC2(CC1)OCCO2)CC(C)(C)CC3=O,i,8.3µM,i,?,i,i
Cc1ccc(-n2nc3c(=O)n(C(C)C(=O)NC4CC4)nc(C)c3c2C)cc1 (stereo unspecified),i,?,i,?,i,i
Nc1ccc2nc(SCc3cccc(F)c3)sc2c1,i,i,152,i,42,nt
O=C(Nc1ccccc1)N(O)c1ccc(Cl)cc1,i,i,98,i,49,i
CCOc1ccc(C[C@H]2NC(=O)CCSSC[C@@H](C(=O)N3CCC[C@H]3C(=O)N[C@@H](CCCN)C(=O)NCC(N)=O)NC(=O)[C@H](CC(N)=O)NC(=O)[C@H]([C@@H](C)O)NC(=O)[C@H]([C@@H](C)CC)NC2=O)cc1,i,nt,i,nt,i,nt
C/C(=N\O)c1ccc2[nH]ccc2c1,i,i,i,i,15.1,i
CC1CCN(S(=O)(=O)c2ccc3c(c2)N(CC(=O)NCc2cccnc2)C(=O)CS3)CC1,i,i,i,i,i,i
Nc1nc2c([nH]c(=O)n2C2OC(CO)C(O)C2O)c(=O)[nH]1 (stereo unspecified),i,nt,nt,nt,nt,nt
O=C(NC1CCC(Oc2ccc(C(=O)O)cc2)CC1)NC12CC3CC(CC(C3)C1)C2 (stereo unspecified),nt,i,nt,i,nt,nt
CCCNCc1nnc(-c2ccccc2Cl)o1,i,i,i,i,i,i
Cc1nc(NC2CCCCC2)c2nc(-c3ccccc3)n(CCN3CCCCC3)c2n1,i,nt,nt,nt,nt,nt
O=C(CN1C(=O)S/C(=C/C=C/c2ccccc2)C1=O)Nc1ccc(C(=O)O)cc1,i,i,i,i,i,nt
CN(C)Cc1ccccc1Sc1cccc2ccccc12,i,i,i,?,i,i
Cc1cccc2sc(NC(=O)C3CCCO3)nc12 (stereo unspecified),i,i,111,?,32,i
CCCCOc1ccc(-c2ncc(N)cn2)cc1,i,i,114,i,53,i
Cc1onc(-c2ccccc2)c1C(=O)OCc1nnc(-c2ccccc2)o1,nt,i,nt,?,nt,nt
NC(=O)c1ccc(NC(=O)Nc2ccc3c(c2)OCO3)cc1,nt,i,46.6,i,33.9,i
CCN(CC)CCC(c1ccc(OC)cc1)c1c(OC)cc(OC)c2c(C)cc(=O)oc12 (stereo unspecified),i,nt,124.0,nt,52.7,nt
O=C(c1cc2ccccc2o1)N1CCCCCC1,i,i,62,i[5.75 µM],46,i
Cc1ccc2oc(=O)c3cc(C(=O)NCCN4CCc5ccccc5C4)sc3c2c1,i,4.7µM,i,?,i,i
O=C(NC1CCCCC1)C(c1cccs1)N(C(=O)c1ccccn1)c1ccccc1 (stereo unspecified),i,i,i,?,i,i
CCCCn1cnc2c([nH]c3ccccc32)c1=O,i,i,i,i,i,i
C[C@H](C(=O)O)c1cccc(Oc2ccccc2)c1,i,i,nt,i,nt,nt
COC(=O)COc1ccc(/C=N/NC(=O)c2ccc(N(Cc3ccccc3)S(C)(=O)=O)cc2)cc1,i,?,i,?,i,i
CCOc1cc(-c2c(C#N)c(N)nc3c2CCCC3C)ccc1O (stereo unspecified),i,i,i,2.9µM,i,i
SMILES,Giardia FBPA inh,Pf growth 48h,Shiga inhibitor,Pf growth 96h,Cycloheximide cs,NS1 function inh
Cc1cc(C2=NNC(=NCc3ccccc3)SC2)c(C)n1-c1c(C)n(C)n(-c2ccccc2)c1=O,i,12µM,i,?,i,i
O=C(Nc1ccc(Oc2cccnc2)cc1)c1cccc([N+](=O)[O-])c1,i,i,44,i,16,i
CN(C)c1nc(-c2ccc([N+](=O)[O-])cc2)cs1,i,i,i,nt,21.4,i
Cc1[nH]c2ccc3ncccc3c2c1C,i,i,i,?,14.6,i
Oc1cccc(-c2nc3c4c(ncn3n2)-c2ccccc2CC42CCCC2)c1,i,11.7µM,i,9.28µM,i,i
CCCc1cc(=O)n2[nH]c(C)c(-c3ccc(OC)cc3)c2n1,?,i,i,?,i,i
Cc1ccc(N(CC(=O)Nc2ccc3c(c2)OCCO3)S(C)(=O)=O)cc1,i,i,60,i,54,i
